Source: PubChem BioAssay
Sampled rows, rich in hits. Any-hit rate of the full collection: about 2.6%.
Cruzain Triton – blocks cruzain activity in presence of Triton detergent. P25779. 200,000 compounds, 0.43% hits. purified cruzain, Z-FR-AMC fluorescence, 0.01% Triton. Potency, µM, inactives show max response, negative = inhibition, hits mostly inhibitors;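 further: plate controls were neutral wells for no effect and buffer without enzyme for full effect; nearly all actives have a fitted effect of over 40% in size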
Target sequence (P25779 123-467 limits assumed): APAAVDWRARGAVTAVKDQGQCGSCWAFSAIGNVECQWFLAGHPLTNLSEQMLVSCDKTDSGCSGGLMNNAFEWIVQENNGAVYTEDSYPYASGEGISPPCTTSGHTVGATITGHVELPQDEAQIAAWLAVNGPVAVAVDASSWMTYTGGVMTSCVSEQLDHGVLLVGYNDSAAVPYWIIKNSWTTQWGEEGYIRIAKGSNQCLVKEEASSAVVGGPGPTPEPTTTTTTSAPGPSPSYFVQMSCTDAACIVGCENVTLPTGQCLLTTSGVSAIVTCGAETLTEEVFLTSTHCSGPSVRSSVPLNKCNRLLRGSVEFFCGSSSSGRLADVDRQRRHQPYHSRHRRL
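Compounds were screened in titration against cruzain (1.5 nM) with 0.01% Triton X-100 to counter colloidal aggregation. Activity was the AMC fluorescence increase over 60 s after adding 2 uM Z-FR-AMC at pH 5.5.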
Cruzain noTriton – inhibitors of Trypanosoma cruzi cruzain without detergent | P25779 | purified cruzain, Z-FR-AMC fluorescence, no detergent | Potency, µM, for inactives: max response, negative = inhibition, most hits filed as inhibitors | 200,000 compounds, 2.3% hits;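 further: plate controls were enzyme without inhibitor for no effect and buffer without enzyme for full effect; nearly all actives have a fitted effect of over 40% in size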
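Purified cruzain at 1.5 nM, pre-incubated 15 min with compound at room temperature in 100 mM sodium acetate pH 5.5, 5 mM DTT, 0.00005% Triton X-100. Reaction started with 2 uM Z-FR-AMC; AMC fluorescence increase over 60 s gives rate.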
Numbers without * were called inactive; ? = inconclusive. The call rests on the fitted dose curve; in most records, active means well fitted curve in the direction sought with a large enough effect; inconclusive means small, poorly fitted or top-dose-only effect, or another doubt; inactive means no such curve, though single readings can be large; an effect the other way counts as inactive or inconclusive. Potency means the concentration at half of the fitted maximal effect.

SMILES	Cruzain Triton	Cruzain noTriton
CCOc1ccccc1NC(=O)C1CCN(S(=O)(=O)Cc2ccccc2)CC1	-11%	?
Cc1ccc2c(c1)C(=O)[C@@]1(O)CCN(c3ccccc3)C1=N2	-3%	5%
COc1ccccc1-c1nnc(NC(C)=O)s1	1%	3%
O=C1CC(c2ccc(Br)cc2)c2c(c3ccccc3oc2=O)O1 (stereo unspecified)	-5%	-18%
COc1ccc(-c2cccc(-c3cc(=O)oc4cc5c(cc34)OCO5)c2)cc1	4%	?
CN(C)c1ccc(NS(=O)(=O)c2cc(Cl)ccc2Cl)cc1	-9%	-11%
CCOc1ccc(N(CC(=O)Nc2ccc3c(c2)OCO3)S(=O)(=O)c2ccccc2)cc1	-7%	4%
N#Cc1c(N)nc(SCc2ccncc2)c(C#N)c1-c1cccs1	-6%	25µM*
Cc1ccc(N=Cc2c(O)n(-c3cc(Cl)ccc3N3CCOCC3)c(=O)c3ccccc23)cc1C	-1%	6.3µM*
COCCCn1c(SCC(=O)Nc2ccccc2OC)nc2c(sc3ccccc32)c1=O	0%	?
COc1cc2c(cc1NC(=O)COC(=O)[C@@H](NS(=O)(=O)c1ccccc1)C(C)C)oc1ccccc12	-2%	?
Cc1ccc2nc(COc3ccccc3NC(=O)c3ccccc3F)cc(=O)n2c1	3%	-12%
CCN(C(=O)CSc1nc2n[nH]c(C)c2c(=N)n1-c1cccc(OC)c1)c1cccc(C)c1	-4%	?
COc1ccc(-c2nc(-c3ccccc3)c(-c3ccccc3)[nH]2)cc1Br	0%	3.2µM*
Cc1ccc(NC(=O)C2CCCN(c3nnc(-n4c(C)ccc4C)s3)C2)cc1Cl (stereo unspecified)	-6%	-17%
CC(C)c1nn2c(=O)cc(COC(=O)C3CCCCC3)nc2s1	-6%	3%
C[C@@H]1CC[C@]2(C(=O)O)CC[C@]3(C)C(=CCC4[C@@]5(C)C[C@@H](O)[C@H](O)[C@@](C)(CO)C5CC[C@]43C)C2[C@H]1C (stereo partly specified)	0%	?
Cc1ccc(NC(=O)c2cc(-c3ccc(C)o3)nc3ccccc23)cc1	0%	-20%
Cc1[nH]c2ccccc2c1C(=O)COC(=O)CCS(=O)(=O)c1ccccc1Cl	-9%	-8%
Cc1ccc(NC(=S)/N=C(\N)Nc2nc(C)c3ccccc3n2)cc1C	-2%	?
C1=C(c2ccccc2)Nc2nnnn2C1c1cccs1 (stereo unspecified)	4%	-7%
COc1ccc(-c2ccc(C#N)c(SCC(=O)Nc3sc4c(c3C#N)CCC4)n2)cc1	-11%	13µM*
C[C@@]1(C(NC(=O)Cc2ccccc2)c2ccc(-c3ccccc3)cc2)C[C@H]1C1CCCCC1 (stereo partly specified)	4%	3%
O=C(Nc1ccc(C(=O)N2CCN(c3cccc(Cl)c3)CC2)cc1)c1nsc2ccccc12	-1%	10µM*
O=C(CSc1ccc2ccccc2c1)Nc1nc2ccccc2[nH]1	-1%	16µM*
SMILES	Cruzain Triton	Cruzain noTriton
COc1ccc(S(=O)(=O)n2nc(C)c(S(=O)(=O)N3CCC(C)CC3)c2C)cc1OC	0%	-2%
COc1ccccc1Cn1c(C2CC(=O)N(c3ccccc3OC)C2)nc2ccccc21 (stereo unspecified)	-3%	-11%
COc1ccc(O)c(/C=N/NC(=O)c2ccc(CSc3nc(C)cc(C)n3)cc2)c1	-4%	7%
Cc1c(Cl)cnc(NC(=O)COC(=O)c2cc3c(s2)CCC(C)C3)c1Cl (stereo unspecified)	-1%	?
CCC1CCCCN1S(=O)(=O)c1cc2c(cc1C)NC(=O)CO2 (stereo unspecified)	-15%	2%
CCN(CCCNC(=O)c1cc2cc3ccc(OC)cc3nc2s1)c1cccc(C)c1	-11%	?
Cc1ccc(N/N=C(/Sc2nnnn2-c2ccccc2)C(=O)c2ccccc2)cc1	-5%	32µM*
Cc1cc(NC(=O)CCN2C(=O)C3C4CCC(C4)C3C2=O)c(C)cc1Br (stereo unspecified)	0%	1%
COc1ccc(-n2c(SCc3nc(-c4ccc(C)cc4)no3)nnc2-c2ccccc2)cc1	-6%	?
Cc1cccc(-n2c(O)c(C=Nc3ccc(O)cc3)c3ccccc3c2=O)n1	-11%	?
COc1cc2c(cc1NC(=O)/C=C/c1ccc([N+](=O)[O-])cc1)oc1ccccc12	-2%	5µM*
CCCCOC(=O)c1ccc(-c2ccc(/C=N/NC(=S)NCC)o2)cc1	7%	25µM*
CCOC(=O)C1=C(c2ccccc2)NC(=S)NC1c1cc([N+](=O)[O-])ccc1OC (stereo unspecified)	0%	25µM*
O=C(O)CCn1c(=O)c2cccn2c2cccnc21	-4%	-5%
Cc1onc(-c2ccccc2)c1C(=O)NC(=S)Nc1sc2c(c1C#N)CCC(C)C2 (stereo unspecified)	-6%	7.9µM*
CC(=O)N1CCOc2cc(S(=O)(=O)NCc3ccccc3Cl)c(C)cc21	-1%	11%
CN(C)c1ncc2nc(-c3cc(F)cc(F)c3)c(=O)n(C[C@H]3CCCO3)c2n1	2%	10%
CCN1CCN(c2ccc(NC(=O)Cc3ccccc3)cc2)CC1	4%	4%
N#CC(C(=O)Nc1ccccc1)=C1Nc2ccccc2N1	-4%	-8%
COc1ccc(OC)c(NC(=O)c2cc3c(=O)n4cccc(C)c4nc3n2C)c1	-1%	15%
Cc1cccc(NC(=O)CSc2nnc(NC(=O)c3ccc(S(=O)(=O)N4CCOCC4)cc3)s2)c1C	-1%	-11%
Cc1ccc2onc(CC(=O)N3CCN(c4ccc(F)cc4)CC3)c2c1	28µM*	25µM*
Cc1ccc(CN2CCN(C3CCN(S(=O)(=O)N(C)C)CC3)C(=O)C2=O)cc1	3%	-3%
Cc1cccc(C)c1-n1c(C)cc(/C=N\Nc2ccc([N+](=O)[O-])cn2)c1C	-4%	16µM*
CC(=O)c1cccc(NC(=O)Cc2ccc(NC(=O)N3CCCCc4ccccc43)cc2)c1	-8%	?
SMILES	Cruzain Triton	Cruzain noTriton
Cc1ccc(C)c(CN2C(=O)c3ccccc3S(=O)c3ccc(C(=O)N4CCCCC4)cc32)c1 (stereo unspecified)	-3%	4%
Cc1ccc(N=C2NC(=O)/C(=C/c3cn(C)c4ccccc34)S2)cc1C	-5%	13µM*
COc1cccc(-c2cc(C(=O)Nc3ccc(F)cc3)[nH]n2)c1	-1%	?
Cc1ccc(-c2csc(NC(=O)COc3ccc(N(C)S(=O)(=O)c4ccc(C)cc4)cc3)n2)cc1	1%	6.3µM*
CC(C)CCNC(=O)c1ccc2c(c1)nc1n2CCCCC1	1%	-3%
Cc1cccc(-c2nnc(SCC(=O)Nc3ccc(C)c(C)c3)o2)c1	-1%	-11%
COc1ccc(C(=O)Nc2ccc(-c3cc4ccccc4oc3=O)c(C)c2)cc1Br	-20%	25µM*
c1ccc(C2=Nc3ccccc3OC2)cc1	-3%	-18%
COc1cc(/C(C)=N\NC(N)=S)cc(OC)c1OC	5µM*	1.3µM*
CCOc1ccccc1Nc1nnc(SC(C)C(=O)Nc2nc(-c3ccccc3)cs2)s1 (stereo unspecified)	-5%	7.9µM*
CCC(=O)N1CCCc2cc(S(=O)(=O)N3CCC(C(=O)Nc4ccc(C#N)cc4)CC3)ccc21	-3%	18%
O=C(Nc1ccc(Cn2cccn2)cc1)c1ccc(COc2cccc(Br)c2)cc1	-4%	-13%
Cc1cccc(C2=NN(c3ccc(Br)cc3)[C@@H](C(=O)N3CCOC3=O)[C@@H]2c2ccccc2)c1	-10%	18µM*
Cc1ccc(C(=O)COC(=O)CNC(=O)COc2ccccc2C)cc1C	16µM*	?
CCN(CC)c1cc(C)c2cc(NC(=O)c3ccccc3Cl)ccc2n1	-8%	11%
